The panel holds about 83,000 compounds, 20% with a hit somewhere; the sample as a whole holds those more often.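 Step 1: grow cells in 96-well plates. Step 2: add test compound at a single concentration. Step 3: incubate 48 h. Step 4: record percent growth.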 Values without a mark were called inactive. Calls of active or inactive are those of the source. How the source made its calls: active means growth percent below 10; inactive means the rest.

Holding throughout (experiment): NCI-60 one-dose screen, 48 h (100 = growth as untreated, 0 = no growth, -100 = all killed)
Conditions in all cases: 10 µM unless noted

Experiment [1] deals with EKVX NSCLC.
Experiment [2] has as its system SN12C renal.
Experiment [3] relates to UO-31 renal.
Experiment [4] has as its system TK-10 renal.
For experiment [5], the system named is ACHN renal.
Experiment [6] has as its system CAKI-1 renal.
In experiment [7] the test system is A498 renal.
Experiment [8] relates to CCRF-CEM leukemia.
The test system of experiment [9] is SR leukemia.
For experiment [10], the system named is RPMI-8226 leukemia.
Experiment [11] relates to OVCAR-8 ovarian.
Experiment [12] relates to OVCAR-5 ovarian.
Experiment [13] concerns OVCAR-4 ovarian.
Experiment [14] deals with IGROV1 ovarian.
The test system of experiment [15] is OVCAR-3 ovarian.
Experiment [16] relates to HS 578T breast.
In experiment [17] the test system is T-47D breast.
Experiment [18] deals with MOLT-4 leukemia.
For experiment [19], the system named is SK-OV-3 ovarian.
In experiment [20] the test system is NCI/ADR-RES ovarian.

With `Cn1c(SCC(=O)c2cccs2)nc2ccccc2c1=O`, the growth in [1] is 73.1%; in experiment [2], 91.8%; in experiment [3] it was 84.5%; in experiment [4], 177%; in experiment [5], 91.7%; in experiment [6], 82.1%. Also, the growth in experiment [7] is 63.9%; in experiment [8] it was 80.3%; in experiment [9], 90.4%; in experiment [10], 81.7%; in [11], 97.5%; in experiment [12], 109%. In addition, the growth is 92.9% in [13]; 74.8% in experiment [14]; 98% in experiment [15]; 90.8% in experiment [16]; 54.2% in [17].
As for `COc1cc(/C=C/C(=O)c2ccc(Cl)cc2)ccc1Oc1nc(NCCO)nc(N2CCOCC2)n1`, the growth is 99.6% in experiment [1]; 96.6% in experiment [2]; 76.7% in experiment [3]; 110% in [4]; 98.8% in experiment [5]; 94.2% in experiment [6]. For the same compound, the growth in experiment [8] was 78.4%; in experiment [18], 78.6%; in experiment [9], 9.04% (active); in [10], 65.4%; in experiment [11], 104%; in experiment [12], 102%. Further, the growth in [13] is 114%; in experiment [19], 96.6%; in [14], 99%; in experiment [15], 116%; in experiment [16] it was 84%; in [20], 105%. Moreover, the growth in [17] is 86.1%.
As to `C#Cc1nc(C2=C(C)C(OC(C)=O)/C(=N/OC(C)=O)C2)cs1` (stereo unspecified), the growth in [1] was 9.96% (active); in experiment [2], 86.6%; in [3], -88.9% (active); in [4], 203%; in experiment [5], -66% (active); in [6] it was -50.2% (active). Also, the growth in experiment [8] was -39% (active); in [18] it was -35.2% (active); in experiment [9], -25.6% (active); in [10] it was -45.1% (active); in experiment [11] it was 0.146% (active); in [12] it was 30.1%. In addition, the growth in [13] is -46% (active); in experiment [19] it was -78.4% (active); in [14], -59% (active); in [15], -15.8% (active); in experiment [16], 4.76% (active); in experiment [20], -5.63% (active). Moreover, the growth in experiment [17] is 67%.
Regarding `O=C1NC(=C(Cl)Cl)/C(=N/S(=O)(=O)N2CCCCC2CC2(C(F)(F)F)N=N2)N1` (stereo unspecified), the growth in experiment [1] is 59.2%; in experiment [2] it was 95.8%; in [3], 18.2%; in experiment [4], 63.4%; in [5], -48.9% (active); in experiment [6] it was -65.4% (active). Also, the growth was 4.21% (active) in [8]; -9.34% (active) in experiment [18]; -33.4% (active) in experiment [9]; -6.5% (active) in [10]; 17.6% in [11]; 91.1% in experiment [12]. In addition, the growth was -10.2% (active) in experiment [13]; 136% in experiment [19]; -0.053% (active) in experiment [14]; -15.1% (active) in experiment [15]; 52.2% in experiment [16]; 63.4% in experiment [20]. The growth in [17] was 65.7%.
For the compound `COc1cccc(-c2nn(-c3ccccc3)cc2-c2ccnc(N3CCN(C(=O)Nc4ccc(F)cc4)CC3)c2)c1`, the growth was 62.1% in experiment [1]; 67.4% in experiment [2]; 34.4% in [3]; 92.9% in experiment [4]; 67.6% in experiment [5]; 49.2% in [6]. Besides, the growth in experiment [7] was 56.9%; in experiment [8] it was 31.8%; in experiment [18], 19.3%; in experiment [10], 21.4%; in experiment [11], 48.8%; in experiment [12] it was 97.6%. The growth in [13] is 51.2%; in [19] it was 107%; in [14], 79.1%; in experiment [16], 85.8%; in [20], 33.4%; in experiment [17], 3.31% (active).
For `C=CCn1c(SCC(=O)c2ccccc2)nnc1-c1c[nH]c2ccccc12`, the growth was 95.8% in experiment [1]; 92.7% in experiment [2]; 65.7% in [3]; 144% in experiment [4]; 93.8% in experiment [5]; 83.1% in experiment [6]. The growth was 91.2% in [8]; 92.8% in experiment [18]; 76.5% in experiment [9]; 86.6% in experiment [10]; 95.4% in experiment [11]; 103% in experiment [12]. Besides, the growth in experiment [13] is 97.5%; in experiment [19] it was 120%; in experiment [14] it was 88.4%; in experiment [15] it was 115%; in [16] it was 97%; in experiment [20], 97.4%. In addition, the growth in experiment [17] was 95%.
With `COc1cccc(OC)c1-c1nnn(C)c1C(=S)N1CCN(c2ccc([N+](=O)[O-])cc2Cl)CC1`, the growth is 83.6% in [1]; 93.6% in experiment [2]; 58.7% in [3]; 105% in experiment [4]; 92.2% in experiment [5]; 78.9% in [6]. Further, the growth in [8] is 91.7%; in [18], 78%; in [9], 87.1%; in experiment [11] it was 95.4%; in experiment [12], 91.6%; in experiment [13], 91.9%. Besides, the growth in [19] is 110%; in experiment [14], 78.1%; in experiment [15], 112%; in experiment [16], 95%; in experiment [20] it was 93.6%; in experiment [17], 101%.
`CC1=C(C)C(=O)C(Nc2ccccc2)=C(Cl)C1=O`: the growth in experiment [1] is 55.2%; in [2] it was 91.1%; in experiment [3] it was 98.8%; in experiment [4] it was 128%; in experiment [5], 100%; in experiment [6] it was 96.1%. In addition, the growth was 91.2% in [7]; 12.7% in experiment [18]; 62.9% in experiment [9]; 53.6% in experiment [10]; 94.9% in [11]; 104% in experiment [12]. Also, the growth in [13] was -97.9% (active); in experiment [14], 9.69% (active); in experiment [15] it was 102%; in experiment [16], 101%; in experiment [17], -38.9% (active).

Source of the values: PubChem BioAssay (NCI).
